The source of these data is PubChem BioAssay (NCI).

Molecules are shown by their SMILES. The panel holds about 83,000 compounds, 20% with a hit somewhere; the sample as a whole holds those more often.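 Treatment: one concentration, 48 hours, 96-well format. Scoring: percent growth, with anything below 10 considered active.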 Values without a mark were called inactive. Active and inactive are the calls of the source.

The assay relates to COLO 205 colon. Kind of assay: NCI-60 one-dose screen, 48 h (100 = growth as untreated, 0 = no growth, -100 = all killed). The note with it: 10 µM unless noted.
Regarding `Fc1ccc(COc2ccc(Nc3ncnc4sc5c(c34)CCCC5)cc2)cc1`, the growth was 103%.
As for `COc1cc(C2Cc3ncccc3-c3[nH]c(=O)c4cccnc4c32)cc(OC)c1OC` (stereo not drawn), the figure is -20% (active); as for `O=C(c1ccc(Cl)cc1Cl)N1c2ccccc2Sc2ccccc21`, 45%.
In the case of `O=C(N/N=C/c1ccc([N+](=O)[O-])cc1)c1ccc2nc(-c3ccc(Cl)cc3)[nH]c2c1` it was 2.28% (active); in that of `O=C(NCc1ccccc1O)c1cccc2ccccc12`, 106%.
With `CC1=C(C(=O)n2c3ccccc3c3ccccc32)C(c2cccc([N+](=O)[O-])c2)C(C(=O)n2c3ccccc3c3ccccc32)=C(C)N1`, the growth is 108%.
In the case of `COc1ccc(/C=C/C(=O)c2ccc(NC(=O)CSc3nnc(-c4cc(-c5ccccc5)nc5ccccc45)n3-c3ccccc3)cc2)cc1`, the growth was 110%.
In the case of `Cn1cc(-c2nc(-c3c[nH]c4ccncc34)cs2)c2cc(Br)ccc21` it was -71.1% (active); in that of `C#Cc1cccc(Oc2ccc(NC(=O)CCl)cc2)c1`, 61.6% [8.25 µM]; in that of `CC1(C)CC[C@]2(C(=O)N3CCOCC3)CC[C@]3(C)C(=CC[C@@H]4[C@@]5(C)C/C(=C/c6ccncc6)C(=O)C(C)(C)[C@@H]5CC[C@]43C)[C@@H]2C1`, -21.1% (active).
In the case of `CC(C)c1ccc(NC(=O)Nc2ccc(NC(=O)c3ccccc3N)cc2)cc1` it was 61.8%.
Turning to `Cc1cc(C(=O)Nc2cc(Nc3ncccc3-c3ncnc4nc[nH]c34)ccc2F)cc(C(F)(F)F)c1`, the growth is 13.4%.
Consider `COc1cc2c3c(n(CCCCNCCCn4c5c(c6cc(OC)c(OC)cc6c4=O)C(=O)c4cc6c(cc4-5)OCO6)c(=O)c2cc1OC)-c1cc2c(cc1C3=O)OCO2`, for which the growth was 103%.
As for `CNC(=O)c1c(NC(=O)c2ccc(C(C)(C)C)cc2)sc2c(CN(C)C)c(O)ccc12`, the figure is -68.5% (active); as for `CCCCn1sc(=O)n(Cc2ccc(CNC(=O)OCc3ccc4c(Cl)cc(Cl)c(O)c4n3)cc2)c1=O`, 98.1%.
In the case of `O=C1Nc2ccc(F)cc2/C1=N/c1nnc(Sc2ccccc2)s1` it was 119%.
In the case of `N#Cc1c(N2CCOCC2)nc(=S)[nH]c1-c1ccccc1` it was 77.3%.
`O=C(CSc1nnc2sc(Nc3cccc(Cl)c3)nn12)c1ccc(F)cc1`: the growth was 92.6%.
On to `C=C(CO)[C@@H]1CC[C@]2(COC3CCCCO3)CC[C@]3(C)[C@H](CC[C@@H]4[C@@]5(C)C=C(C=O)C(=O)C(C)(C)[C@@H]5CC[C@]43C)[C@@H]12` (stereo partly drawn), for which the growth is -60.2% (active).
In the case of `COc1ccc(-c2cc(C(=O)N3N=C(c4ccc(N)cc4)CC3c3ccccc3)c3ccccc3n2)cc1` (stereo not drawn) it was 10.8%.
As for `COc1ccc(-c2cc(-c3cc(OC)c(OC)c(OC)c3)c(C#N)c(=O)n2CCCCCC(=O)NO)cc1`, the figure is 120%; as for `Cn1ccnc1C(=O)/C=C/c1ccc(C(=O)Nc2ccc(F)cc2)cc1`, 25.8%.
On to `C=C1C(=O)O[C@H]2[C@H]1CC/C(COC(=O)NCCCCCCCCNC(=O)OC/C1=C/CC[C@@]3(C)O[C@H]3[C@H]3OC(=O)C(=C)[C@@H]3CC1)=C\CC[C@@]1(C)O[C@@H]21`, for which the growth is -64.9% (active).
In the case of `C/C(C=O)=C\c1ccc2c(c1)OCO2`, the growth was 118%.
Consider `COc1cccc(/C=C/C(=O)c2cc3c(N)c(C(=O)Nc4cccc(Cl)c4C)sc3nc2C)c1`, for which the growth is -27.1% (active).
As for `COC(=O)/C=C1/SC(=Nc2cccc(Cl)c2)N(CCc2c[nH]c3ccc(O)cc23)C1=O`, the figure is 90.3%.
In the case of `CCC/C(=N\NC(N)=O)C(OC)OC` it was 110%.
On to `COc1ccc2cc(Cn3cc[n+](Cc4ccc5ccccc5c4)c3)ccc2c1`, for which the growth is -66.3% (active).
For `Cn1c(=O)c2c(c3ccccc31)OC(N)=C(C#N)C21C(=O)c2ccccc2C1=O`, the growth was 102%.
In the case of `CN1CCN(c2ccc3c(c2)nc(NNC(=O)c2cnccn2)c2cccn23)CC1` it was 3.54% (active); in that of `Cc1cc(C)c(-c2c(O)c(Br)c(-c3c(C)cc(C)c(Br)c3C)c(O)c2Br)c(C)c1Br`, -67.2% (active).
Take `CCN(CC)S(=O)(=O)c1ccc(S(=O)(=O)N2CCC[C@@H](C(=O)N3CCN(C(=O)OC(C)(C)C)CC3)C2)cc1`: the growth is 108%.
In the case of `O=C1/C=C/[C@@H](O)[C@@H]2C[C@@H](O)C[C@H]2/C=C/CCC[C@H](CCOCc2ccccc2)O1` it was -74.5% (active).
